Data taken from PubChem BioAssay AID504467 (National Center for Advancing Translational Sciences (NCATS), 2011).
The campaign covered roughly 330,000 compounds. About 7,700 (2.3%) were called active. Not shown: some 26% with an inconclusive outcome. The call rests on the fitted dose curve; in most records, active means well fitted inhibition curve with a large enough effect; inconclusive means small, poorly fitted or top-dose-only effect, or effect the other way; inactive means flat fitted curve, though single readings scatter. The entries come from a sample that favours actives as a whole. Where a call stands in place of a potency, no number is given.
Potency means the concentration at half of the fitted maximal effect.

Experiment: qHTS screen for small molecules that inhibit ELG1-dependent DNA repair in human embryonic kidney (HEK293T) cells expressing luciferase-tagged ELG1; further: nearly all actives have a fitted effect of over 55% in size
Conditions: HEK293T ELG1-luciferase reporter, luminescence, 16 h, DNA damage induced by 5-fluorouridine; series mostly up to 46.1 µM
Outline: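 Cells (2,000 per well) received 5-fluorouridine plus test compound or DMSO and were incubated 16 hr at 37 °C, 5% CO2. Luciferase activity was read by luminescence 30 min after ONE-Glo addition; signal suppression marked inhibition of damage-induced ELG1 function.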
For c1ccc(CC2CCCCN2)cc1 (configuration not stated), the Potency was “inactive”.
In the case of Cc1c(Oc2cc(NN3CCCCC3)c([N+](=O)[O-])cc2[N+](=O)[O-])cccc1[N+](=O)[O-], the Potency was “inactive”.
With CCCCCn1c(=O)c(C(=O)NCc2ccccc2)c(O)c2ccccc21 the Potency was “inactive”.
For COC(=O)[C@@H]1C(OC(=O)c2ccccc2)CC2CCC1N2C (some centres not stated), the Potency was “inactive”.
In the case of O=C(O)c1ccccc1NC(=O)C1C2CCC(O2)C1C(=O)O (configuration not stated), the Potency was “inactive”.
For COc1ccc(CNCCc2ccc3c(c2)OCO3)c(OC)c1OC, the Potency was “inactive”.
With COC(=O)C1=C(c2ccc(F)cc2OCc2ccccc2)C[C@@H]2CC[C@H]1N2C(=O)NCc1ccc(C(C)(C)C)cc1 the Potency was “inactive”.
For COc1ccc(N2C(=O)/C(=C/c3ccco3)C(=O)NC2=S)cc1, the Potency was “inactive”.
For C[C@]12CC[C@H](O)CC1=C([N+](=O)[O-])CC1C2CC[C@@]2(C)C1CC[C@@H]2O (some centres not stated), the Potency was “inactive”.
In the case of O=C(c1cc2nc(-c3ccccc3)cc(-c3ccccc3)n2n1)N1CCC2(CC1)OCCO2, the Potency was 20.6 µM (active).
With O=C(/C=C/c1cccs1)c1cc(Cl)ccc1OC(=O)N1CCOCC1 the Potency was 18.4 µM (active).
For CC[C@H]1CN2CCc3cc(OC)c(OC)cc3[C@@H]2C[C@@H]1C[C@H]1NCCc2cc(OC)c(OC)cc21, the Potency was 0.259 µM (active).
With CCc1ccc(OCC(=O)N2CCN(CC(=O)Nc3ccccc3Cl)CC2)cc1 the Potency was “inactive”.
With COc1cccc(OC)c1C(=O)NC(=S)N1C[C@H]2C[C@H](C1)c1cccc(=O)n1C2 the Potency was “inactive”.
In the case of COC(=O)C1=C(c2ccc(Cl)c(C(F)(F)F)c2)C[C@@H]2CC[C@H]1N2C(=O)NC(C)C, the Potency was “inactive”.
For O=C(NC(=S)N1C[C@H]2C[C@H](C1)c1cccc(=O)n1C2)c1ccc(F)cc1, the Potency was “inactive”.
In the case of Oc1cc2c(cc1CN1CCN(c3ccccc3)CC1)OCO2, the Potency was “inactive”.
With COC(=O)C1=C(c2ccc(Cl)c(C(F)(F)F)c2)C[C@@H]2CC[C@H]1N2C(=O)NC1CC1 the Potency was “inactive”.
With CN(c1ccccc1)c1ccc([N+](=O)[O-])c2nonc12 the Potency was “inactive”.
In the case of CC1CCC(N(C)C2CCN(C)CC2)CC1 (configuration not stated), the Potency was “inactive”.
In the case of COc1cc(Cn2c(N)c(C(=O)NCc3ccco3)c3nc4ccccc4nc32)cc(OC)c1OC, the Potency was 3.26 µM (active).
With C[C@]12CCC3C(CC[C@H]4C[C@@H](O)CC[C@]34C)C1CC[C@@H]2O (some centres not stated) the Potency was “inactive”.
